Reference: PubChem BioAssay AID1159580 (chemical genetic matrix, 2015)
Several values for one entry are separate records, joined by “and”; a condition that tells them apart may be missing. Equal values may be shown once. The whole screen tested about 5,500 compounds, of which about 2,000 (36%) were called active. Another 18% or so got no clear call; they are omitted. Rule as the data show it: active = normalized growth mostly below about 0.91 (no sharp cut-off); inconclusive = no clear call, values can overlap the other calls; inactive = mostly above about 0.92. The list shows a part of the results.

Assay: chemical genetic growth profiling, strain panel (AID 1159580);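 also: tested at 20 µM; growth read once vehicle control cultures reached saturation at 30 °C; 1 = growth at the plate median or of vehicle wells; lower values mean less growth of the strain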
Settings: S. cerevisiae deletion strains, growth OD

Measured: normalized growth

COc1c2ccoc2nc2c(OC)c(OCC(O)C(C)(C)O)ccc12 (configuration not stated)
inactive: locus YAL013W, strain DEP1, active compounds read low 0.992 | locus YAL021C, strain ccr4, active compounds read low 1.04 | locus YAL026C, strain drs2, active compounds read low 1.02 | locus YAL030W, strain snc1, active compounds read low 1.01 | locus YBL061C, strain skt5, active compounds read low 1.02 | locus YBR009C, strain hhf1, active compounds read low 1.02 | locus YBR021W, strain FUR4, active compounds read low 0.992 | locus YBR023C, strain chs3, active compounds read low 1.02 | locus YBR171W, strain sec66, active compounds read low 1.02 | locus YBR229C, strain ROT2, active compounds read low 1 | locus YBR231C, strain swc5, active compounds read low 1.01 | locus YBR279W, strain paf1, active compounds read low 1.01 | locus YCL011C, strain gbp2, active compounds read low 1.03 | locus YCL016C, strain dcc1, active compounds read low 1.02 | locus YCL029C, strain bik1, active compounds read low 0.974 | locus YCL061C, strain MRC1, active compounds read low 1.03 | locus YCL069W, strain vba3, active compounds read low 1.01 | locus YCR088W, strain abp1, active compounds read low 1.02 | locus YDL005C, strain med2, active compounds read low 1.01 | locus YDL035C, strain GPR1, active compounds read low 0.992 | locus YDL040C, strain nat1, active compounds read low 1.01 | locus YDL074C, strain BRE1, active compounds read low 1.02 | locus YDL101C, strain DUN1, active compounds read low 1 | locus YDL134C, strain PPH21, active compounds read low 0.991 | locus YDL185W, strain tfp1, active compounds read low 0.974 | locus YDL192W, strain arf1, active compounds read low 0.984 | locus YDR001C, strain nth1, active compounds read low 1.01 | locus YDR069C, strain doa4, active compounds read low 1.03 | locus YDR101C, strain arx1, active compounds read low 1 | locus YDR137W, strain rgp1, active compounds read low 1.02 | locus YDR150W, strain NUM1, active compounds read low 0.99 | locus YDR159W, strain sac3, active compounds read low 1.01 | locus YDR162C, strain NBP2, active compounds read low 1.02 | locus YDR195W, strain ref2 0.976 | locus YDR297W, strain sur2, active compounds read low 1.02 | locus YDR318W, strain mcm21, active compounds read low 0.981 | locus YDR334W, strain swr1, active compounds read low 1.02 | locus YDR335W, strain msn5, active compounds read low 1.02 | locus YDR388W, active compounds read low 0.997 | locus YDR392W, strain spt3, active compounds read low 0.982 | locus YDR502C, strain sam2, active compounds read low 1.01 | locus YEL003W, strain gim4, active compounds read low 1.01 | locus YEL037C, strain rad23, active compounds read low 1.01 | locus YEL061C, strain CIN8 (second series), active compounds read low 1.01 | locus YEL061C, strain CIN8, active compounds read low 1 | locus YER015W, strain faa2, active compounds read low 1.02 | locus YER016W, strain bim1, active compounds read low 1.01 | locus YER110C, active compounds read low 0.983 | locus YER111C, strain swi4, active compounds read low 1.02 | locus YER155C, strain BEM2 (second series), active compounds read low 1.04 | locus YER155C, strain BEM2, active compounds read low 0.996 | locus YER167W, strain BCK2, active compounds read low 0.972 | locus YFR010W, strain ubp6, active compounds read low 1.02 | locus YGL078C, strain dbp3, active compounds read low 0.983 | locus YGL086W, strain mad1, active compounds read low 0.976 | locus YGL167C, strain pmr1, active compounds read low 1.01 | locus YGL173C, strain kem1, active compounds read low 1.02 | locus YGL227W, strain vid30, active compounds read low 1.02 | locus YGL240W, strain doc1, active compounds read low 1.04 | locus YGL248W, strain PDE1, active compounds read low 0.991 | locus YGL253W, strain hxk2, active compounds read low 1.02 | locus YGR078C, strain PAC10, active compounds read low 1.02 | locus YGR135W, strain pre9, active compounds read low 0.995 | locus YGR229C, strain SMI1, active compounds read low 1.02 | locus YGR252W, strain gcn5, active compounds read low 0.984 | locus YHR013C, strain ard1, active compounds read low 1.03 | locus YHR027C, strain rpn1, active compounds read low 1.01 | locus YHR030C, strain SLT2, active compounds read low 0.99 and 1.02 | locus YHR079C, strain IRE1 (second series), active compounds read low 1 | locus YHR079C, strain IRE1, active compounds read low 1.03 | locus YHR094C, strain hxt1, active compounds read low 0.971 | locus YHR129C, strain ARP1, active compounds read low 1 | locus YHR142W, strain chs7, active compounds read low 1.03 | locus YHR200W, strain rpn10, active compounds read low 0.974 | locus YIL066C, strain RNR3, active compounds read low 0.998 | locus YIL073C, strain SPO22, active compounds read low 0.9 | locus YIL125W, strain kgd1, active compounds read low 0.999 | locus YIR030C, strain dcg1, active compounds read low 0.983 | locus YJL092W, strain hpr5, active compounds read low 1.01 | locus YJL095W, strain BCK1 (second series), active compounds read low 1.01 | locus YJL095W, strain BCK1, active compounds read low 1.05 and 1 | locus YJL115W, strain asf1, active compounds read low 1.02 | locus YJL129C, strain trk1, active compounds read low 1.04 | locus YJL134W, strain LCB3, active compounds read low 0.989 | locus YJL154C, strain vps35, active compounds read low 1.02 | locus YJL164C, strain tpk1, active compounds read low 1.02 | locus YJL166W, strain qcr8, active compounds read low 1.02 | locus YJL168C, strain set2, active compounds read low 0.995 | locus YJL187C, strain SWE1 (second series), active compounds read low 1.01 | locus YJL187C, strain SWE1, active compounds read low 1.01 | locus YJR043C, strain POL32, active compounds read low 0.987 | locus YJR066W, strain TOR1, active compounds read low 0.964
